Bioassay records (PubChem)
A selection: hits, their analogues and other compounds. The true share with any hit is near 1.4%.
AID504770 – growth inhibition of E. coli YBA685, primary screen, V. cholerae RctB inhibitors. E. coli YBA685 rctB-dependent plasmid, OD600 growth, 3 h; active compounds read low. z-score (test concentration not listed). 130,000 tested, 0.27% active. AID 504770, 2011; in the data active means z-score below about -2, passing the limit was not always enough
MbtI inh – MbtI salicylate synthase inhibitors, primary screen, biochemical, fluorescence intensity; 100,000 tested, 0.89% active; P9WFX0; inhibition, % (test concentration not listed); purified MbtI enzyme, fluorescence intensity read-out; in the data active means inhibition mostly above about 56%, no sharp cut-off; inactive means mostly below about 77%
Polio RdRp inh – poliovirus RdRp elongation inhibitors, primary screen, biochemical, fluorescence polarization, total intensity | Genome polyprotein (Poliovirus type 1 (strain Mahoney)), P03300 | poliovirus polymerase elongation; active compounds read low | % elongation, % (compound at 16.7 µg/mL) | 150,000 tested, 0.66% active | AID 588519, 2011; in the data active means % elongation below about 90%
Target sequence (P03300 1749-2209 limits assumed): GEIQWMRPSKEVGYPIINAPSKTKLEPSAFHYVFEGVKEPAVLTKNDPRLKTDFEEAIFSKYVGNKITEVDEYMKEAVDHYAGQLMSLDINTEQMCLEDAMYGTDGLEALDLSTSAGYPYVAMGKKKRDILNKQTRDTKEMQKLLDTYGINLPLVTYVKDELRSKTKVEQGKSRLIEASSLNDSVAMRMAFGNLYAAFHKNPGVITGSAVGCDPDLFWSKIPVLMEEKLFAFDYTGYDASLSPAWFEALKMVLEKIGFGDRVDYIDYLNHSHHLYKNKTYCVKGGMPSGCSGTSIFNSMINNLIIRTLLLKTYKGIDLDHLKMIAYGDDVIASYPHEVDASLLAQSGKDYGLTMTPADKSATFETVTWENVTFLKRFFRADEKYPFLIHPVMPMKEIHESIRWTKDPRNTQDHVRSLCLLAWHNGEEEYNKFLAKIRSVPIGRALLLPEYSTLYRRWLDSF
Mtb MenB inh – M. tuberculosis MenB inhibitors, primary screen, biochemical, absorbance; 100,000 tested, 0.43% active; 1,4-dihydroxy-2-naphthoyl-CoA synthase (Mycobacterium tuberculosis (strain ATCC 25618 / …; MenB enzyme assay, absorbance read-out; inhibition, % (concentration not given with the values); in the data active means inhibition above about 21%, passing the limit was not always enough
An asterisk follows results filed as active; i = inactive; . = no result shown; ! = repeats disagree.

SMILES	AID504770	MbtI inh	Polio RdRp inh	Mtb MenB inh
Cc1ccc(S(=O)(=O)N(C)c2nc3ccccc3nc2SCC#N)cc1	-0.2	97.8*	97.0	-46.5
COC(=O)c1cc(NC(=S)NN2CCOCC2)cc(C(=O)OC)c1	0.6	3.9	99.0	44.6*
CN(C(=O)C1c2ccccc2C(=O)N2CCc3ccccc3C12)C1CCCCC1 (centres undefined)	-0.15	-11.6	103.0	-13.0
COC(=O)C1=C(N)OC2=C(C(=O)CCC2)C1c1ccc(OC)cc1 (centres undefined)	1.65	3.8	101.0	36.5*
CC1CCc2nc(SC3CC(=O)C4OCC3O4)nc(C(F)(F)F)c2C1 (centres undefined)	1.1	.	102.0	-5.3
O=C(NCc1ccco1)C(=S)N1CCOCC1	-0.3	76.1*	99.0	-5.5
Cn1c(N/C(=C\C(=O)c2cccs2)C(F)(F)F)nc2ccccc21	-2.7*	7.7	105.0	.
CCOC(=O)c1c(Nc2ccc(OC)c(Cl)c2)n[nH]c1C	3	87.8*	98.0	-56.4
CN(C)C(=O)ONC(=O)Cc1ccccc1	-3.9*	.	.	.
CCC(=O)n1nc(-c2ccco2)nc1SC	2.05	54.0*	99.0	7.7
O=c1n(CN2CCOCC2)c2ccccc2n1CN1CCOCC1	-0.5	.	108.0	-3.3
Cc1cc(N2CCOCC2)c2c(N)cc(C)c(C)c2n1	-0.05	-4.5	99.0	-60.0
COc1ccc(C(c2ccc3cccnc3c2O)N2CCOCC2)cc1 (centres undefined)	0.2	98.2*	102.0	-64.3
CCNC1CC(N)C(OC2OC(CN)=CCC2N)C(O)C1OC1OCC(C)(O)C(NC)C1O (centres undefined)	.	4.0	99.0	-5.0
NNC(=O)Cc1ccccc1	1.25	-5.0	103.0	-10.9
COc1cc(NCCCC(C)N)c2ncccc2c1 (centres undefined)	-0.1	4.5	35.0*	-9.2
CCSc1nsc(NC(=O)Nc2cccc(F)c2)n1	-2.8*	20.2	102.0	15.2
CCc1cccc(NC(=O)c2ccc3c(c2)N(Cc2cccc(Cl)c2)C(=O)c2ccccc2S3=O)c1 (centres undefined)	.	.	110.0	.
CCOC(=O)c1c(NC(=O)c2cc(-c3ccc(Cl)cc3)on2)sc(C)c1C	.	.	106.0	.
CCOc1cc(C(=O)O)c(N)cc1OC	-0.35	99.5	87.0*	11.5
O=c1/c(=C/c2ccc(Br)cc2)sc2nncn12	0.8	14.6	97.0	32.8*
CCCCNc1nc2ccccc2n1CC(=O)N1CCc2ccccc21	-0.7	-15.2	103.0	-24.7
COc1ccc(/C=N/n2cn[nH]c2=S)cc1	1.4	70.8*	105.0	-39.8
Cn1c(=O)oc2cc(S(=O)(=O)NCCC(=O)Nc3ccc(F)c(Cl)c3)ccc21	.	.	107.0	.
Cc1nnc(SCC(=O)Nc2ccc(Cl)cc2Cl)n1C	-0.15	-12.7	101.0	.
SMILES	AID504770	MbtI inh	Polio RdRp inh	Mtb MenB inh
Cc1cc(C)c(NC(=O)CSc2nc(=O)n(Cc3ccco3)c3c2CCC3)c(C)c1	.	.	108.0	.
CN(C)CCC(=O)c1ccc2c(c1)OCO2	-0.25	61.9	102.0	19.1
COc1ccc(C(=O)N2c3ccccc3CC2C)cc1 (centres undefined)	0.6	2.2	101.0	31.6*
COc1cc2nc(C)n(C(=S)S)c2cc1OC	0.6	10.3	78.0*	-25.3
CCc1ccc(OCCCC(N)=O)cc1	0.45	-6.2	102.0	-22.0
CC1(C)C=Cc2ccc(OCC(=O)Nc3ccccc3)cc2O1	-0.5	.	.	.
COc1cc(NC(C)CCCN)c2ncccc2c1 (centres undefined)	0.25	3.4	58.0*!	-4.3
O=C(NN=C1C2CC3CC(C2)CC1C3)c1ccncc1	-0.1	5.2	100.0	3.8
C[N+]1(C)CCOC12CCCCC2	0.7	-4.1	99.0	45.4*
O=C1NC(=S)S/C1=C\c1ccccc1C(F)(F)F	2.75	.	.	.
O=S(=O)(Nc1nc2ccc(Cl)cc2s1)c1cccs1	0.55	4.5	109.0	-22.2
CC(C)Cn1c(=S)[nH]c2cc(Cl)ccc21	-0.55	84.7*	78.0*	-27.1
COc1ccc(OC)c(S(=O)(=O)Nc2cccc(-c3ccc(N4CCCCC4)nn3)c2)c1	.	.	85.0*	.
COc1ccccc1CC(=O)Nc1cccc(C)n1	0.25	0.6	100.0	39.8*
COc1ccccc1-n1nnc(C(=O)N2CCCC2)c1N	1.35	-0.5	102.0	31.4*
CCOc1ccc(NC(=O)N2CCC(CN3CCC(C)CC3)CC2)cc1	.	.	102.0	.
N#CSC(C#N)Cc1ccccc1 (centres undefined)	-6.45*	82.9*	98.0	19.3
COCCNC(=O)CCC(=O)NNc1nc2ccccc2c2nc(C)nn12	.	.	30.0*	.
CCN(CC)C(=O)c1cc(-c2ccc(C)cc2)on1	0	.	100.0	5.0
O=c1[nH]c(CN2CCOCC2)nc2ccccc12	-0.8	-1.4	70.0*	-12.6
CSc1nnc(-c2c[nH]c3ccccc23)n1C	-0.25	.	.	.
O=C(OCn1nnc2ccccc2c1=O)C1CCCCC1	0.3	5.9	102.0	22.7
Cc1ccc(-c2nc(I)ccc2O)cc1	1.25	i	99.0	38.6*
CC1=CC(c2ccccc2)=C(C#N)C(=S)C1CC(=O)c1cccs1 (centres undefined)	0.5	.	85.0*	-16.9
CCOc1cc(C(Nc2cccnc2)c2ccc3cccnc3c2O)ccc1O (centres undefined)	0.05	104.2	99.0	-68.8
SMILES	AID504770	MbtI inh	Polio RdRp inh	Mtb MenB inh
N#Cc1ccc(CSc2nc3ccccc3c(=O)[nH]2)cc1	-0.1	53.4*	99.0	-13.7
CCOc1ncccc1C(=O)N(C)Cc1c(C)nn(-c2ccccc2)c1C	-0.05	-0.8	102.0	-19.4
O=C1C(Nc2ccccc2)=CC(c2ccccc2)N1c1ccccc1 (centres undefined)	0.75	.	106.0	-7.8
Cc1ccc(-c2nc(SCC(=O)c3ccc(Cl)cc3)n[nH]2)cc1	1.9	.	.	.
O=C(Nc1c[nH]c(=O)[nH]c1=O)NC1CCCC1	-0.6	1.2	100.0	4.1
Cc1nn(-c2ccccc2)cc1/C=N/n1c(-c2ccncc2)n[nH]c1=S	-0.45	51.4*	103.0	-17.6
O=C1C=CC(=O)N1C1CC1	-6.05*	91.5*	102.0	10.3
Cc1cc(C)n(C(=O)C(C)NC(=O)c2ccccc2)n1 (centres undefined)	0.1	.	104.0	23.4*
CCSc1nc2c(c(=O)[nH]c(=O)n2C)n1CC	-0.45	97.7*	98.0	-1.4
CCOC(=O)c1[nH]c(=O)[nH]c1CSc1ccccn1	0.2	90.8*	100.0	-6.0
O=C(CSc1nnnn1Cc1ccccc1)c1ccccc1	-0.05	-2.5	101.0	-27.8
Cc1cc(C(=O)Nc2sc3c(c2C#N)CCC3)no1	-0.2	.	.	.
Cc1csc(=Nc2ccccc2F)n1/N=C/c1ccncc1	-0.3	0.6	83.0*	-22.0
O=c1c2ccccc2n2c(=S)[nH]nc2n1Cc1ccccc1	-0.45	37.9	98.0	-106.2
